# Unmarked numbers belong to inactive results.
# What was measured:
# Assay in all cases: log2 ratio of Biotin-Ahx-Ub-VS probe labelling (fragment/DMSO); higher = less target engagement (more negative = stronger competition), active = hit call of the paper (q ≤ 0.05, log2 ratio ≤ -1)
# Settings in all cases: compound concentration: 200 uM; treatment time: 3 h
# ALG13 = target: T1, ALG13 (UniProt Q9NP73)
# T1 sequence (whole entry): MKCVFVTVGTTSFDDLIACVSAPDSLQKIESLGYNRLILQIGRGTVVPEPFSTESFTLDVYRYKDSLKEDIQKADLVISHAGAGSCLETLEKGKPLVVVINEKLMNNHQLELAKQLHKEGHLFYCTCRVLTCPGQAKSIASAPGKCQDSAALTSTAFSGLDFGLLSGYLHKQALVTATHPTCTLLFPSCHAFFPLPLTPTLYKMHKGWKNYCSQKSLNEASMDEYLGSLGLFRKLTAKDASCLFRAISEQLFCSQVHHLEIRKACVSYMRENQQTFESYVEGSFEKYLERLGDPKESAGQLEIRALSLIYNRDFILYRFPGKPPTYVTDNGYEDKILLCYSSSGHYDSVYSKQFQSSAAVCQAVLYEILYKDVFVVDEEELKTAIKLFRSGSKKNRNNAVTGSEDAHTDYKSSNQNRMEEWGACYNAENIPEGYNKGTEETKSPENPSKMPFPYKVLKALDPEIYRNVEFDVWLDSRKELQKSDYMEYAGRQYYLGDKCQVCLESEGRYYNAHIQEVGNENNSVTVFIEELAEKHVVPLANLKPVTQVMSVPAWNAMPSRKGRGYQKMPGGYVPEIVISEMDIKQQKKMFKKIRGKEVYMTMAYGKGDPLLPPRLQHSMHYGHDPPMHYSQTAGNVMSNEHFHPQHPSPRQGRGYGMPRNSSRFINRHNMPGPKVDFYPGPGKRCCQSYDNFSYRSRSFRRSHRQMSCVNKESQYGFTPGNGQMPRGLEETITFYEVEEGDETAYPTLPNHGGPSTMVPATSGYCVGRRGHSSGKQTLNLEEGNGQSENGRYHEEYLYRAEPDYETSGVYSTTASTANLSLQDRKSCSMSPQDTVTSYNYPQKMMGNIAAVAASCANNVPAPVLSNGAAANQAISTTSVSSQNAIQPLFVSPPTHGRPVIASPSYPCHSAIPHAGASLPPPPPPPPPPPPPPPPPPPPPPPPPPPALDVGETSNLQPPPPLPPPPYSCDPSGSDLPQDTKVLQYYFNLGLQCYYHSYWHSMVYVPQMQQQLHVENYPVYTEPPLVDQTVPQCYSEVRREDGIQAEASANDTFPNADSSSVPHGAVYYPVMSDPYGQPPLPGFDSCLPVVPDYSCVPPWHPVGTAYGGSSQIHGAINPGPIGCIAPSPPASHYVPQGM
# Outline: (§1)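 The table lists average log2 ratios of fragment over vehicle, from an unpaired t-test on global-median-normalised Spectronaut label-free quantities. Proteins with ≥2 unique peptides were used. Samples were HEK293T lysate (495 µg) treated in triplicate with fragment at 200 µM or vehicle for 3 h, then with Biotin-Ahx-Ub-VS (0.5 µM final) for 1 h, with labelled DUBs NeutrAvidin-enriched and run by diaPASEF LC-MS/MS.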
# ATXN3 = ATXN3 (UniProt P54252)
# Chain of ATXN3 (P54252 whole entry): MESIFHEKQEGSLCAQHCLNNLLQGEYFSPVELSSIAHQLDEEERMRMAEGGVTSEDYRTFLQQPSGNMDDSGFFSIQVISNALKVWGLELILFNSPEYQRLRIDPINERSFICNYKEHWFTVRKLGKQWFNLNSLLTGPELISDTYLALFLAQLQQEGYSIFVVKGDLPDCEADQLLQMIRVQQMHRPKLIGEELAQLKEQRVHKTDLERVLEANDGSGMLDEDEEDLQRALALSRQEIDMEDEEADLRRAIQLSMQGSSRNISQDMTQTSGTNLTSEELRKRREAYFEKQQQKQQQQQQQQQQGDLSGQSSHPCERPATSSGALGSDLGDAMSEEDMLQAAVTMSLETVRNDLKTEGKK
# Outline: as §1
# BAP1 = target: T2, BAP1 (UniProt Q92560)
# T2 sequence (whole entry): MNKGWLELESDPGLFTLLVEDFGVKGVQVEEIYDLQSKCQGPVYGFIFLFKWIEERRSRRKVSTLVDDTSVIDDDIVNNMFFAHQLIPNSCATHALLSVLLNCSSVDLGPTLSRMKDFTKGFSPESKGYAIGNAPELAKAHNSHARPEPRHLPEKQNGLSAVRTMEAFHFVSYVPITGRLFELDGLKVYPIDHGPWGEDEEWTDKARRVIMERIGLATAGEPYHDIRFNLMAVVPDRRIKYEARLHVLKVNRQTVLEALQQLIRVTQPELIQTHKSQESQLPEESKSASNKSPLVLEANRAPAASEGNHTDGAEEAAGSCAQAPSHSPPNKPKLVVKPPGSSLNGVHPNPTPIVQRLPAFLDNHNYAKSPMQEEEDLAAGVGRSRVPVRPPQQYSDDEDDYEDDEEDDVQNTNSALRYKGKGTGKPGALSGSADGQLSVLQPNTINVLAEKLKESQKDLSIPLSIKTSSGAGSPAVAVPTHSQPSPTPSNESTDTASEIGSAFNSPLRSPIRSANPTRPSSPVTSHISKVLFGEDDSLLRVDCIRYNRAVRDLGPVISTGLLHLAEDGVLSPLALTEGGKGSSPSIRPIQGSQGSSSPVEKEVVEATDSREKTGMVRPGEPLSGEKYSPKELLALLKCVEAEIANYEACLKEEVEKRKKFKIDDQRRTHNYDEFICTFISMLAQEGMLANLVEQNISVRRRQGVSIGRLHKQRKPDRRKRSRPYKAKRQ
# Outline: as §1
# EIF3F = EIF3F (UniProt O00303)
# Chain of EIF3F (O00303 whole entry): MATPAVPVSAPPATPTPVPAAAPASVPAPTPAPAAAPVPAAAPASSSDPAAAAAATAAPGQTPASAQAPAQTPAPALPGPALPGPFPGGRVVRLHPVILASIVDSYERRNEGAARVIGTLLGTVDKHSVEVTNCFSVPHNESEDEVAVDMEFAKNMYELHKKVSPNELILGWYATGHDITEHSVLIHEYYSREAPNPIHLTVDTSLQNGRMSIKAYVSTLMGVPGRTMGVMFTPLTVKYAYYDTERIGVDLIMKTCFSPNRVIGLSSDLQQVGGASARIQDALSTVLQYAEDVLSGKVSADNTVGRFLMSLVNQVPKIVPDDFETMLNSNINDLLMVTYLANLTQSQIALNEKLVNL
# Outline: as §1
# EIF3H = EIF3H (UniProt O15372)
# Chain of EIF3H (O15372 whole entry): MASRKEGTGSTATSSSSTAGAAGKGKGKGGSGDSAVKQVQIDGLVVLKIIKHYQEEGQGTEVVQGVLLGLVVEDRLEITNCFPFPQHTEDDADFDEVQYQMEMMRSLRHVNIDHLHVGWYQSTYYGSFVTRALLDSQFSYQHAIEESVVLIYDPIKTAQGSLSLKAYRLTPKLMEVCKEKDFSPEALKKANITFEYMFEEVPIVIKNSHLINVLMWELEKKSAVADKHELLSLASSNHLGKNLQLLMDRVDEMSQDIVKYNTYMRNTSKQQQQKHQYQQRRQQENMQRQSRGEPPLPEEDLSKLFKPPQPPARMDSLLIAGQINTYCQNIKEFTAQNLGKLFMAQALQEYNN
# Outline: as §1
# FAM105A = target: T3, FAM105A (UniProt Q9NUU6)
# T3 sequence (whole entry): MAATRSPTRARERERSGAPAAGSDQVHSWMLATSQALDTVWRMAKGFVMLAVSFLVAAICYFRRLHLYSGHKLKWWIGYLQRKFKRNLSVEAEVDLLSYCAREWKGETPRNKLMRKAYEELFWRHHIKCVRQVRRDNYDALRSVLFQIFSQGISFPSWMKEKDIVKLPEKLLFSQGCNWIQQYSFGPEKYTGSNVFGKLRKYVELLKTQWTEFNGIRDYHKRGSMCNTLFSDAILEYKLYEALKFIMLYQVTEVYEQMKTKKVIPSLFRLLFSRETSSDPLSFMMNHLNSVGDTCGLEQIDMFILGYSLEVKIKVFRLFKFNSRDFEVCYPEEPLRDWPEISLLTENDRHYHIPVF
# Outline: as §1
# OTUB1 = OTUB1 (UniProt Q96FW1)
# Chain of OTUB1 (Q96FW1 whole entry): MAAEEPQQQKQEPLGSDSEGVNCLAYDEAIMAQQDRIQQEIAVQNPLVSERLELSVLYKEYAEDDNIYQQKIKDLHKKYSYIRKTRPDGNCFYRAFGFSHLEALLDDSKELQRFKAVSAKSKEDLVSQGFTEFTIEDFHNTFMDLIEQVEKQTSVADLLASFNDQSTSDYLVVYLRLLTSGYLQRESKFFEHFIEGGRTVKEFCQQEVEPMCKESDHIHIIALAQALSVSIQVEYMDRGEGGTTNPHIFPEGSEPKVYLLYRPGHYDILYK
# Outline: as §1
# OTUD4 = target: T4, OTUD4 (UniProt Q01804)
# T4 sequence (whole entry): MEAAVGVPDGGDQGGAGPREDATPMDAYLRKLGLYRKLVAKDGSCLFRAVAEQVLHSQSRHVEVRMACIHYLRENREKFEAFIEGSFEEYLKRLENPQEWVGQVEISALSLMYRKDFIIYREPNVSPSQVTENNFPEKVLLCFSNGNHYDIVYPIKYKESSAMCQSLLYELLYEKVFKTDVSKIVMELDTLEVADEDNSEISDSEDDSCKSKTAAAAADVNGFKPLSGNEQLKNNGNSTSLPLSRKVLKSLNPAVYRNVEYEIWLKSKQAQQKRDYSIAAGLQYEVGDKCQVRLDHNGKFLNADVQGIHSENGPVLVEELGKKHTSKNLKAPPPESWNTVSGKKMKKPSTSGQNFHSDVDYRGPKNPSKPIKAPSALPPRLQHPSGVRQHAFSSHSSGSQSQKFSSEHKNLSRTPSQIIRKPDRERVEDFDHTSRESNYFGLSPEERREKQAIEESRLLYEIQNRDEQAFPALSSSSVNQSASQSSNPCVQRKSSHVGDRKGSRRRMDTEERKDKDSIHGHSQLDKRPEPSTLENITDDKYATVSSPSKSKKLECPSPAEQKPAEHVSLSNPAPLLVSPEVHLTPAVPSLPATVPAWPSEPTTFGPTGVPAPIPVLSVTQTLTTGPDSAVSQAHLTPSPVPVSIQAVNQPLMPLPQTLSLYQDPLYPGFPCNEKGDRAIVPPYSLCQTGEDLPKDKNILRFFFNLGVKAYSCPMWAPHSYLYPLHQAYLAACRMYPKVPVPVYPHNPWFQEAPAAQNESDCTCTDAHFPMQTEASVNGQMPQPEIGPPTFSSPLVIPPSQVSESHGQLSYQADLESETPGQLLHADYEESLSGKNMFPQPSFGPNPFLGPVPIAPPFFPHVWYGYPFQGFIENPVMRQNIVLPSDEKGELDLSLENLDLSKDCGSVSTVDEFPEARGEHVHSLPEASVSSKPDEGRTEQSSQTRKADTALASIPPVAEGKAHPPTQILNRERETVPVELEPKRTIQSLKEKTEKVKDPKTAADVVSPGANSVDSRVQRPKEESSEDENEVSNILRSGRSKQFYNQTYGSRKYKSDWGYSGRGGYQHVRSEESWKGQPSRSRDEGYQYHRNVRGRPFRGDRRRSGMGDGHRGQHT
# Outline: as §1
# OTUD5 = target: T5, OTUD5 (UniProt Q96G74)
# T5 sequence (whole entry): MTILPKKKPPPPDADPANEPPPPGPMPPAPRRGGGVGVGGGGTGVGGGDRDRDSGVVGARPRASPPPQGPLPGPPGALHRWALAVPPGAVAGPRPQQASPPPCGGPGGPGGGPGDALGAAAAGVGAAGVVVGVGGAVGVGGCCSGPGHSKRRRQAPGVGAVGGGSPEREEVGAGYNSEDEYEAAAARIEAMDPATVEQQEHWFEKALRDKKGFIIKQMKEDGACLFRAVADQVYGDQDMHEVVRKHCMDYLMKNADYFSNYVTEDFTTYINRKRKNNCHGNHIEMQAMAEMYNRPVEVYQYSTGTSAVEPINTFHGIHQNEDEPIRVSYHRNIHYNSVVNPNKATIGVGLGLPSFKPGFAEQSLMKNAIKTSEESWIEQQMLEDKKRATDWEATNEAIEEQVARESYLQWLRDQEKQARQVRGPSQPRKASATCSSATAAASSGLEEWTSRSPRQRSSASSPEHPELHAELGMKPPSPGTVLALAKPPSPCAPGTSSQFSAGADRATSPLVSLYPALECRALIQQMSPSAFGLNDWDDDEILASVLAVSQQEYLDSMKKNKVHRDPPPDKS
# Outline: as §1
smiles,measurement,setting,value
Cc1ccc(C(=O)NCCNC(=O)CCl)cc1,log2 ratio of Biotin-Ahx-Ub-VS probe labelling,ALG13,-0.0475
same,log2 ratio of Biotin-Ahx-Ub-VS probe labelling,ATXN3,-0.159
same,log2 ratio of Biotin-Ahx-Ub-VS probe labelling,BAP1,-1.49 (active)
same,log2 ratio of Biotin-Ahx-Ub-VS probe labelling,EIF3F,-0.13
same,log2 ratio of Biotin-Ahx-Ub-VS probe labelling,EIF3H,-0.101
same,log2 ratio of Biotin-Ahx-Ub-VS probe labelling,FAM105A,-0.349
same,log2 ratio of Biotin-Ahx-Ub-VS probe labelling,OTUB1,-0.162
same,log2 ratio of Biotin-Ahx-Ub-VS probe labelling,OTUD4,-0.371
same,log2 ratio of Biotin-Ahx-Ub-VS probe labelling,OTUD5,-0.264

# Source: the supplement of paper PMC11732987, “Enantioselective OTUD7B fragment discovery through chemoproteomics screening and high-throughput optimisation” (Communications Chemistry, 2025)
